# Bioassay records deposited in PubChem BioAssay by National Center for Advancing Translational Sciences (NCATS).
# PTHR1 agonist: activates the human parathyroid hormone receptor PTHR1; HEK293 GP2 PTHR1 cells, GloSensor cAMP luminescence, 1 h; Potency, µM (titrated, usually from 115 µM), for inactives: top-dose activation, actives largely listed as activators; 0.075% of 410,000 active; also: potency is read from the fitted curve at half-maximal effect; nearly all actives have a fitted effect of over 55% in size
#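 HEK-293-derived GP2 cells expressing PTHR1 and a GloSensor cAMP reporter, 3,000/well, plated overnight, given luciferin plus IBMX (each 0.5 mM as added) for 1 h at 37 °C, then compound for 1 h at 37 °C. Luminescence was read after 15 min at room temperature.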
# IDH1 R132H inh: human IDH1 R132H inhibition; 0.093% of 390,000 active; Potency, µM (highest dose often 76.6 µM), for inactives: top-dose activity change, negative = inhibition, hits mostly inhibitors; AID 602179; IDH1-R132H enzyme, NADPH consumption, diaphorase/resazurin fluorescence; O75874; also: potency is read from the fitted curve at half-maximal effect; % is scaled to controls: 0 for no effect and ±100 for the full control effect; nearly all actives have a fitted effect of over 65% in size
#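 IDH1-R132H (0.5 ug/mL dispensed) in pH 7.5 Tris buffer was preincubated 30 min with compound, then given a substrate mix of 0.016 mM NADPH and 2 mM alpha-KG for 80 min at room temperature; remaining NADPH was read by diaphorase/resazurin fluorescence.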
# LDHA inh: inhibitors of human lactate dehydrogenase A; purified LDHA, NADH/diaphorase-resazurin fluorescence; active compounds read low; activity change, % (values are at about 110 or 230 µM); 0.15% of 480,000 active; AID 1347041; in the data active = activity change below about -30%; inconclusive = mostly about -25% to -30%;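 also: plate controls were DMSO wells for no effect and wells without enzyme for full effect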
#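 Enzyme activity of human lactate dehydrogenase 5 (2 nM; 0.06 mM NADH, 0.2 mM pyruvate, 5 min, RT) is measured via a resazurin/diaphorase fluorescence readout of residual NADH.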
# HEK293 tox: cytotoxic in the GLP-1 receptor inverse agonist counter-screen. HEK293 cAMP-luciferase reporter cells, luminescence, 24 h. Potency, µM (top dose mostly 38.3 µM), for inactives: top-dose activity change, negative = inhibition, most hits filed as inhibitors. 0.13% of 410,000 active;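 also: loss of luciferase light is scored as toxicity; potency is read from the fitted curve at half-maximal effect; % is scaled to controls: 0 for no effect and ±100 for the full control effect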
#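 Step one: seed cells (200 cells/uL, DMEM with 10% Nu serum, 1% pen-strep). Step two: 12-hour incubation at 37 deg C. Step three: pin 23 nL compound, incubate 24 hr. Step four: add luciferase reagent, read luminescence 12 min later.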
# GLP1R inv ag: GLP-1 receptor (human) inverse agonism; P43220; HEK293 GLP-1R CRE-luciferase, luminescence, 24 h; GLP-1R form is constitutively active; Potency, µM (titrated, usually from 38.3 µM), inactives show at the top dose activity change, negative = inhibition, hits mostly inhibitors; 1.6% of 410,000 active; AID 624417; also: potency is read from the fitted curve at half-maximal effect; % is scaled to controls: 0 for no effect and ±100 for the full control effect; nearly all actives have a fitted effect of over 55% in size
# Target sequence (P43220 whole entry, looked up): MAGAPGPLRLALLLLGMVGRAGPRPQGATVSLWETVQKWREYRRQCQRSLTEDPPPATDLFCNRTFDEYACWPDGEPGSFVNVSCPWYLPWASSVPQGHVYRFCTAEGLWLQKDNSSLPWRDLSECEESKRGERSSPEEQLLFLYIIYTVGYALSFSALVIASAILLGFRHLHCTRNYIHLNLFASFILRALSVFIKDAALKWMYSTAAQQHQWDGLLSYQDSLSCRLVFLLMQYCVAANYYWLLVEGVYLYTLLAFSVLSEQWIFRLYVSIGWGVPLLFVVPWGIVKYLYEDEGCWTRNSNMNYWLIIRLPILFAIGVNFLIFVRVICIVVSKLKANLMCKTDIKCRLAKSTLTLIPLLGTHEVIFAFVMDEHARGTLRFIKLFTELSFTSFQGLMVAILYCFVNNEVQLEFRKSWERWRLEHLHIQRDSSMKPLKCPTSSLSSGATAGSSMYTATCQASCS
#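 HEK293 cells stably co-expressing a cAMP-responsive luciferase reporter and constitutively active GLP-1R were seeded, incubated 12 h, then exposed to compounds for 24 h at 37 C. Luminescence was read 12 min after detection reagent; inverse agonists lower signal.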
# GLP1R ag: agonists of human GLP-1 receptor; P43220; HEK293 GLP-1R CRE-luciferase, luminescence, 4-6 h; cells express a hypersensitive GLP-1R form; Potency, µM (doses to about 45.6 µM), for the others: at the highest dose activation, usual class: activators; 0.007% of 380,000 active; also: potency is read from the fitted curve at half-maximal effect; % of control where 0% means no effect
# The depositor's hits bear a star; i = inactive; ? = inconclusive; / = not tested or not shown; [ ] = dose if it differs, or a comment. Sampled rows, rich in hits. Any-hit rate of the full collection: about 1.7%. Unless noted, calls follow the shape of the dose curve; as a rule, active = well fitted curve in the direction sought with a large enough effect; inconclusive = small, poorly fitted or top-dose-only effect, or another doubt; inactive = no such curve, though single readings can be large; an effect the other way counts as inactive or inconclusive.
SMILES,PTHR1 agonist,IDH1 R132H inh,LDHA inh,HEK293 tox,GLP1R inv ag,GLP1R ag
CCc1cccc(NC(=O)c2ccc(CNS(=O)(=O)c3ccc4c(c3)C(C)(C)C(=O)N4C)cc2)c1,-32%,2%,0,-18%,10µM*,/
CCn1c(=O)c(C(=O)CN(C)Cc2ccc(F)cc2)c(N)n(Cc2ccccc2)c1=O,i,-2%,-7,-17%,8.9µM*,-1%
Nc1c(-c2nc3ccccc3[nH]2)c2ccccn2c1C(=O)c1cccc(Br)c1,/,/,2,/,/,/
Cc1ccc(N(CCC(=O)O)S(=O)(=O)c2ccccc2)cc1,i,5%,-4,69%,21%,8%
Cc1c(C)n(Cc2ccccc2)c2ccc(C(=O)NCCCN3CCOCC3)cc12,-9%,18%,-2,-24%,1µM*,19%
Cc1c(/C=N/NC(=O)CNc2ccccc2)c2ccccn2c1C(=O)c1ccc(Cl)cc1,-23%,-1%,-3,-16%,5.6µM*,-31%
CN1CC=C2C(C#N)=C(N)C(C#N)(C#N)C(CCc3ccccc3)C2C1 (stereo unspecified),i,41µM*,21,121%,0%,-6%
NC(=O)C(C(=O)/C=C/c1ccc(Cl)cc1)=C1SCCS1,-42%,13%,0,-28%,4µM*,-8%
Cc1ccsc1C(=O)/C(C#N)=C\c1ccc(OC(F)F)cc1,/,/,4,/,/,/
CCOC(=O)/C=C1/SCC(=O)N1Cc1ccc(Br)cc1,-9%,8%,-6,-8%,5.6µM*,11%
COc1ccc(Br)cc1C(C[N+](=O)[O-])c1c(N)n(C)c(=O)n(C)c1=O (stereo unspecified),-35%,-15%,2,10µM*,?,-2%
CC(C)=CC(=O)NC1CCCc2ccccc21 (stereo unspecified),/,/,3,/,/,/
CC(C)(C)c1ccc(C(=O)NNc2cc(N3CCCCC3)nc(N3CCCCC3)n2)cc1,i,4%,-1,?,3.2µM*,-9%
COc1ccccc1C(=O)Nc1ccc(-c2cc(C(F)(F)F)nn2-c2ccccc2)cc1,i,13%,0,?,5.6µM*,/
COc1ccccc1CNc1nc(-c2ccccc2)cs1,/,/,1,/,/,/
Cc1ccc2c(c1)C(=O)N1[C@H]3c4ccccc4OC[C@@H]3[C@H](c3ccccc3)[C@]1(C)C(=O)N2,i,-14%,-17,11%,11µM*,-3%
CCN1c2cc(C)ccc2-n2cccc2C12CCN(C(=O)Nc1cccc(OC)c1)CC2,/,/,7,/,/,/
CN1C(=O)COc2ccc(NC(=O)C(=O)NC3CCCCCC3)cc21,/,/,-4,/,/,/
Cc1ccc(NC(=O)C2CCCN(S(=O)(=O)c3cccc4cccnc34)C2)cc1Cl (stereo unspecified),-7%,10%,-7,-12%,10µM*,/
Cc1ccc(S(=O)(=O)N(Cc2nc(-c3cccc(C)c3)no2)C2CCCCC2)cc1,i,-5%,-5,38%,10µM*,/
O=C(CN1CCN(C(=O)c2cc(=O)[nH]c3ccccc23)CC1)NCc1ccccc1,/,/,9,/,/,/
Cc1nnc(NC(=O)CSc2nc(N)c(NC(=O)c3cccs3)c(=O)[nH]2)s1,i,0%,1,9%,47%,-1%
O=C(Cc1coc2cc3c(cc12)CCC3)NC1CCCCCCC1,-16%,6%,3,0%,?,0%
O=c1cc(-c2ccccc2)c2ccc(OCc3ccc(-c4ccccc4)cc3)cc2o1,/,/,-3,/,/,/
CCc1ccc(CN2CCC(Oc3ccc(C(=O)N4CCCCC4)cc3)CC2)cc1,-5%,0%,-13,?,?,8%
SMILES,PTHR1 agonist,IDH1 R132H inh,LDHA inh,HEK293 tox,GLP1R inv ag,GLP1R ag
O=C(CSc1nc2c(sc3ccccc32)c(=O)n1CCCN1CCCC1)NCc1ccco1,i,0%,-1,?,10µM*,8%
CCOc1ccc(NC(=S)NC(=O)C2CCCC2)cc1,-6%,-3%,-2,0%,10µM*,12%
O=C(c1ccc2nc(-c3ccccc3)c(-c3ccccc3)nc2c1)N1CCCCC1,-27%,-4%,0,5%,2.5µM*,4%
C=CCNC(=O)NC(C)(C)C(=O)O,/,/,-2,/,/,/
Fc1ccc(N2CCN(Cc3ccccn3)CC2)cc1,i,0%,-31*,-9%,?,1%
CCc1ccc(-c2csc(NC(=O)C3CCCO3)c2C(=O)OC(C)C)cc1 (stereo unspecified),?,2%,6,21%,1.3µM*,-2%
COc1ccc(C2NCCc3c2[nH]c2ccccc32)cc1COc1ccc(F)cc1 (stereo unspecified),i,-3%,1,?,?,1%
COc1ccc(C2CCCCCN2C(=O)c2csc(-c3ccsc3)n2)cc1 (stereo unspecified),/,/,9,/,/,/
O=C(Nc1cc(F)ccc1F)C12CC3CC(CC(Cl)(C3)C1)C2,/,/,7,/,/,/
CCCC(NCC(O)COc1ccc(-c2ccccc2)cc1)c1ccccc1 (stereo unspecified),-32%,8%,0,?,13µM*,-6%
CS/C(Nc1cc(Cl)ccc1Cl)=C(/C#N)C(=O)c1ccco1,-32%,5%,-48*,-5%,6.3µM*,-4%
CCOC(=O)c1ccc(NC(=S)N(CCCN2CCCCC2)Cc2ccco2)cc1,-8%,-6%,0,?,11µM*,?
CCN1C(=O)[C@H]2[C@@H](c3ccc(C(F)(F)F)cc3)N[C@]3(CCCN(Cc4ccc(C)cc4)C3=O)[C@H]2C1=O,-2%,0%,1,2%,?,-5%
COc1ccc(C(O)(CCC(C)C)C(CN2CCOCC2)c2ccccc2)cc1 (stereo unspecified),-33%,7%,3,?,10µM*,1%
COc1ccccc1CN1CCN(C(=O)c2cccc3ccccc23)CC1,-19%,1%,-19,4%,11µM*,-7%
COC(=O)c1ccccc1NC(=O)N1c2ccccc2Sc2ccccc21,i,4%,-3,28%,10µM*,26%
CNC(=O)NC(=O)COc1c(Cl)cc(Cl)c2ccc(C)nc12,/,/,0,/,/,/
Cc1ccccc1N1CCN(C(=O)C2CCCCC2)CC1,-26%,2%,2,20%,?,6%
COc1ccc(NC(=O)c2cc(S(=O)(=O)Nc3ccc(OC)cc3)cs2)cc1,-43%,-1%,1,-12%,?,16%
Cc1cccc(Cn2c(=O)n(CCc3ccccc3)c(=O)c3c(C)c(C)sc32)c1,i,/,-3,1%,8%,/
CN(CC(=O)Nc1cccc(F)c1)C(=O)c1ccccc1Cc1ccccc1,i,3%,-2,-24%,13µM*,-1%
CC(/C=C1\SC(=S)N(NC(=O)c2ccc(C)cc2)C1=O)=C\c1ccccc1,-21%,2%,4,?,-7%,4%
